Target: T1, GST-Nv-NF-kB (Ser allele) (Nematostella vectensis, UniProt A7UNT2 2-411)
T1 sequence: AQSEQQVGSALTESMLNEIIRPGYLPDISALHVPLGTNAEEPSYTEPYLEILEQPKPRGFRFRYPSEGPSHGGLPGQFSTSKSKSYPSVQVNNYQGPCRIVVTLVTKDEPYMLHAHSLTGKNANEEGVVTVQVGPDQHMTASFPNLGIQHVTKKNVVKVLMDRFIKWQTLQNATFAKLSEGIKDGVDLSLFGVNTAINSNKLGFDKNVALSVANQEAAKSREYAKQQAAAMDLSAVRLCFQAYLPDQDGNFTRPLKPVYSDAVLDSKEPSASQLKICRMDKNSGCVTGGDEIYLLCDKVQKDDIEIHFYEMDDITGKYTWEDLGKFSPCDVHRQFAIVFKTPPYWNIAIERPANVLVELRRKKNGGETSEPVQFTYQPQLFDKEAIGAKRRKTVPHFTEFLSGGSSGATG
Assay: protein-binding microarray (PBM); PBM: ~300 nM protein, 6 mM HEPES pH 7.8, 80 mM KCl, 0.5 mM EDTA, 0.5 mM EGTA, 6% glycerol, 35 ng/ul poly-dIdC, 1% milk, 1 h, room temperature; Ap Aiptasia and Nv Nematostella (sea anemones) / Co Capsaspora / Aq Amphimedon (sponge) / Dm Drosophila / Hu human; RHD is the Rel homology domain; high values mean tight binding
Details: dsDNA, one strand shown

| Sequence | binding signal |
| --- | --- |
| CCGATTAACATCAAATTTACCCCTGATGTTAATCGGGTCTTGATTCGCTTGACGCTGCTG | 5.32 z-score |
| CCGATTAACATCAATCCACCCCCTGATGTTAATCGGGTCTTGATTCGCTTGACGCTGCTG | 3.94 z-score |
| CCGATTAACATCAGGGGGAGTTATGATGTTAATCGGGTCTTGATTCGCTTGACGCTGCTG | 6.11 z-score |
| CCGATTAACATCAAACCCCCCCATGATGTTAATCGGGTCTTGATTCGCTTGACGCTGCTG | 4.41 z-score |
| CCGATTAACATCAAGGAACCCCCTGATGTTAATCGGGTCTTGATTCGCTTGACGCTGCTG | 6.23 z-score |
| CCGATTAACATCACGGGGGGGGCTGATGTTAATCGGGTCTTGATTCGCTTGACGCTGCTG | 2.3 z-score |
| CCGATTAACATCACAGCCCCCCCTGATGTTAATCGGGTCTTGATTCGCTTGACGCTGCTG | 3.62 z-score |
| CCGATTAACATCAGGGATGCCCCTGATGTTAATCGGGTCTTGATTCGCTTGACGCTGCTG | 4.08 z-score |
| CCGATTAACATCACTTCCCCCCATGATGTTAATCGGGTCTTGATTCGCTTGACGCTGCTG | 4.67 z-score |
| CCGATTAACATCAGGCGTTCCCCTGATGTTAATCGGGTCTTGATTCGCTTGACGCTGCTG | 5.77 z-score |
| CCGATTAACATCAGGGGGAGCACTGATGTTAATCGGGTCTTGATTCGCTTGACGCTGCTG | 4.71 z-score |
| CCGATTAACATCAGGGGGGGGGATGATGTTAATCGGGTCTTGATTCGCTTGACGCTGCTG | 5.68 z-score |
| CCGATTAACATCACAAATACCCCTGATGTTAATCGGGTCTTGATTCGCTTGACGCTGCTG | 4.74 z-score |
| CCGATTAACATCAGGGGGGGAACTGATGTTAATCGGGTCTTGATTCGCTTGACGCTGCTG | 6.12 z-score |
| CCGATTAACATCAGGACTGCCCCTGATGTTAATCGGGTCTTGATTCGCTTGACGCTGCTG | 1.72 z-score |
| CCGATTAACATCAAAAAATCCCTTGATGTTAATCGGGTCTTGATTCGCTTGACGCTGCTG | 5.87 z-score |
| CCGATTAACATCAGAAAAATCCCTGATGTTAATCGGGTCTTGATTCGCTTGACGCTGCTG | 5.14 z-score |
| CCGATTAACATCAGACCCCCCCCTGATGTTAATCGGGTCTTGATTCGCTTGACGCTGCTG | 3.56 z-score |
| CCGATTAACATCAGAGTATCCCCTGATGTTAATCGGGTCTTGATTCGCTTGACGCTGCTG | 5.44 z-score |
| CCGATTAACATCACGGAATTCCCTGATGTTAATCGGGTCTTGATTCGCTTGACGCTGCTG | 6.06 z-score |

| Sequence | binding signal |
| --- | --- |
| CCGATTAACATCAATAAAATCCCTGATGTTAATCGGGTCTTGATTCGCTTGACGCTGCTG | 4.09 z-score |
| CCGATTAACATCAGGCCTTCCCCTGATGTTAATCGGGTCTTGATTCGCTTGACGCTGCTG | 5.25 z-score |
| CCGATTAACATCAGGGGGAGGGATGATGTTAATCGGGTCTTGATTCGCTTGACGCTGCTG | 4.98 z-score |
| CCGATTAACATCAGATAACCCCCTGATGTTAATCGGGTCTTGATTCGCTTGACGCTGCTG | 5.95 z-score |
| CCGATTAACATCAAGGAATTCCCTGATGTTAATCGGGTCTTGATTCGCTTGACGCTGCTG | 6.37 z-score |
| CCGATTAACATCAAGGGGGGAACTGATGTTAATCGGGTCTTGATTCGCTTGACGCTGCTG | 6.05 z-score |
| CCGATTAACATCAAAAATTCACCTGATGTTAATCGGGTCTTGATTCGCTTGACGCTGCTG | 3.83 z-score |
| CCGATTAACATCACGGGGTTTTCTGATGTTAATCGGGTCTTGATTCGCTTGACGCTGCTG | 5.22 z-score |
| CCGATTAACATCAGGGGGAGTCATGATGTTAATCGGGTCTTGATTCGCTTGACGCTGCTG | 5.02 z-score |
| CCGATTAACATCAGGGGTTTTACTGATGTTAATCGGGTCTTGATTCGCTTGACGCTGCTG | 4.36 z-score |
| CCGATTAACATCAAACCCCCCCTTGATGTTAATCGGGTCTTGATTCGCTTGACGCTGCTG | 4.97 z-score |
| CCGATTAACATCAAGGGGGAGGGTGATGTTAATCGGGTCTTGATTCGCTTGACGCTGCTG | 3.99 z-score |
| CCGATTAACATCAGAAATGCCCCTGATGTTAATCGGGTCTTGATTCGCTTGACGCTGCTG | 3.44 z-score |
| CCGATTAACATCACCGCTTCCCTTGATGTTAATCGGGTCTTGATTCGCTTGACGCTGCTG | 1.69 z-score |
| CCGATTAACATCAATATCCCCCCTGATGTTAATCGGGTCTTGATTCGCTTGACGCTGCTG | 6.44 z-score |
| CCGATTAACATCAGGGGGGAGACTGATGTTAATCGGGTCTTGATTCGCTTGACGCTGCTG | 5.69 z-score |
| CCGATTAACATCAGAAACCCCCATGATGTTAATCGGGTCTTGATTCGCTTGACGCTGCTG | 6.17 z-score |
| CCGATTAACATCAAGGGGGGAGATGATGTTAATCGGGTCTTGATTCGCTTGACGCTGCTG | 4.86 z-score |
| CCGATTAACATCAAACCCCCCCCTGATGTTAATCGGGTCTTGATTCGCTTGACGCTGCTG | 5.04 z-score |
